# Test results published in the supplement of paper PMC11732987, “Enantioselective OTUD7B fragment discovery through chemoproteomics screening and high-throughput optimisation” (Communications Chemistry, 2025).
# A number with no mark means an inactive call.
# Columns and labels:
# Test in all cases: log2 ratio of Biotin-Ahx-Ub-VS probe labelling (fragment/DMSO); higher = less target engagement (more negative = stronger competition), active = hit call of the paper (q ≤ 0.05, log2 ratio ≤ -1)
# Details in all cases: compound concentration: 200 uM; treatment time: 3 h
# OTUD6B = target: T1, OTUD6B (UniProt Q8N6M0)
# T1 sequence (whole entry): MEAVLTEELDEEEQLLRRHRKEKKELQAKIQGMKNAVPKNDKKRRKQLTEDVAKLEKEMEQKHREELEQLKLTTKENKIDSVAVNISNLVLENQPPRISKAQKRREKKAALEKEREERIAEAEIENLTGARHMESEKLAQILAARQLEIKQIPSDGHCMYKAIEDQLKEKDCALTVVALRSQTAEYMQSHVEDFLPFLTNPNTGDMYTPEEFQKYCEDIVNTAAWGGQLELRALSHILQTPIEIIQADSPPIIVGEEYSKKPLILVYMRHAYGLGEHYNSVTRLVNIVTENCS
# Method in brief: (§1)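 Global-median-normalised Spectronaut label-free quantities were compared by unpaired t-test, and values are average log2 ratios of fragment over vehicle. Only proteins with ≥2 unique peptides were used. HEK293T lysate (495 µg per sample) was treated in triplicate with fragment at 200 µM or vehicle for 3 h and then with Biotin-Ahx-Ub-VS at 0.5 µM final for 1 h. Labelled DUBs were then NeutrAvidin-enriched, digested with LysC and trypsin, and run by diaPASEF LC-MS/MS.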
# OTUD7B = target: T2, OTUD7B (UniProt Q6GQQ9)
# T2 sequence (whole entry): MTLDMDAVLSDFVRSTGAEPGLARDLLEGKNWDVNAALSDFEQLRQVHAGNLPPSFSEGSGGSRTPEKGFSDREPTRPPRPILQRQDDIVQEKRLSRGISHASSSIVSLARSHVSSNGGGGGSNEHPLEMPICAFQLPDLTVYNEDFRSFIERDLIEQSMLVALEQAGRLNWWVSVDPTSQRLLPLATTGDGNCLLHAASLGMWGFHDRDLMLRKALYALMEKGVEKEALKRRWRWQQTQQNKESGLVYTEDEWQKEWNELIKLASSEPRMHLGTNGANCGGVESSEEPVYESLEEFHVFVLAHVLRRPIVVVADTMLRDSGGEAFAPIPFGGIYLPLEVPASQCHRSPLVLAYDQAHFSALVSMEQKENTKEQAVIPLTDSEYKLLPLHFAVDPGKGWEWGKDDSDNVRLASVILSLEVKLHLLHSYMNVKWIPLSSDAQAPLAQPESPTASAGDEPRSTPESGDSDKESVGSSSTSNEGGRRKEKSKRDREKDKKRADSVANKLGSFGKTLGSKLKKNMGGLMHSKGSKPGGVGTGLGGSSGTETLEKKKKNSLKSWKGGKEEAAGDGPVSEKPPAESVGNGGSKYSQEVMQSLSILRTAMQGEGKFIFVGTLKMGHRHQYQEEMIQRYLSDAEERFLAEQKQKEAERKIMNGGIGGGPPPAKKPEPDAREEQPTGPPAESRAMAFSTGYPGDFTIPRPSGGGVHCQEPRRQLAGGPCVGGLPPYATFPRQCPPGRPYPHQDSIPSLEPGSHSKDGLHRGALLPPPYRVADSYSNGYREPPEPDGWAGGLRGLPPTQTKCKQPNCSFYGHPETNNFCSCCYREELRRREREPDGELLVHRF
# Method in brief: as §1
# PRPF8 = PRPF8 (UniProt Q6P2Q9)
# Method in brief: as §1
# PSMD7 = target: T3, PSMD7 (UniProt P51665)
# T3 sequence (whole entry): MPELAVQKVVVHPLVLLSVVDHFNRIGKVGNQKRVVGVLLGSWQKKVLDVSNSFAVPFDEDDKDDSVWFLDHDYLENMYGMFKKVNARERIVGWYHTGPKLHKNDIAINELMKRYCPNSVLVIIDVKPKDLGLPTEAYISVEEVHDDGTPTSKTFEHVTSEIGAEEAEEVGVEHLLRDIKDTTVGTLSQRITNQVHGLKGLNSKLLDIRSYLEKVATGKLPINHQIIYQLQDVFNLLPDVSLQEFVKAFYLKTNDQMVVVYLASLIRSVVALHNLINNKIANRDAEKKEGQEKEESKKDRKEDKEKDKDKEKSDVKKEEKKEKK
# Method in brief: as §1
# UCHL1 = UCHL1 (UniProt P09936)
# Method in brief: as §1
# UCHL3 = target: T4, UCHL3 (UniProt P15374)
# T4 sequence (whole entry): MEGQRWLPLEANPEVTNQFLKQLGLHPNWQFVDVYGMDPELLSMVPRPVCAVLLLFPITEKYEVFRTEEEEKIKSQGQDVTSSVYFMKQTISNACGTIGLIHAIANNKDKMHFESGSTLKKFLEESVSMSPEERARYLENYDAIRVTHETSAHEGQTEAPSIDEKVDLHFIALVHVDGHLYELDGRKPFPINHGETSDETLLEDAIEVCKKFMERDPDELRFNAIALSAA
# Method in brief: as §1
# UCHL5 = target: T5, UCHL5 (UniProt Q9Y5K5)
# T5 sequence (whole entry): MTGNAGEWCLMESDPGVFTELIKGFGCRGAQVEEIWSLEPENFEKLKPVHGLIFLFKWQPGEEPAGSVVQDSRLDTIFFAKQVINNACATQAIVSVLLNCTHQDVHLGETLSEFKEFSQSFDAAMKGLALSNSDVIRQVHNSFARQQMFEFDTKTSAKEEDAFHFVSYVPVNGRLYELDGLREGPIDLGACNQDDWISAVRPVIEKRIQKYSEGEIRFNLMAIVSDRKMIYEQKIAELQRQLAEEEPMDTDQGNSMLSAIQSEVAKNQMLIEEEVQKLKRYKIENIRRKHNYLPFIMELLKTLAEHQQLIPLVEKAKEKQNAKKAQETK
# Method in brief: as §1
# USP10 = USP10 (UniProt Q14694)
# Method in brief: as §1
# USP15 = target: T6, USP15 (UniProt Q9Y4E8)
# T6 sequence (whole entry): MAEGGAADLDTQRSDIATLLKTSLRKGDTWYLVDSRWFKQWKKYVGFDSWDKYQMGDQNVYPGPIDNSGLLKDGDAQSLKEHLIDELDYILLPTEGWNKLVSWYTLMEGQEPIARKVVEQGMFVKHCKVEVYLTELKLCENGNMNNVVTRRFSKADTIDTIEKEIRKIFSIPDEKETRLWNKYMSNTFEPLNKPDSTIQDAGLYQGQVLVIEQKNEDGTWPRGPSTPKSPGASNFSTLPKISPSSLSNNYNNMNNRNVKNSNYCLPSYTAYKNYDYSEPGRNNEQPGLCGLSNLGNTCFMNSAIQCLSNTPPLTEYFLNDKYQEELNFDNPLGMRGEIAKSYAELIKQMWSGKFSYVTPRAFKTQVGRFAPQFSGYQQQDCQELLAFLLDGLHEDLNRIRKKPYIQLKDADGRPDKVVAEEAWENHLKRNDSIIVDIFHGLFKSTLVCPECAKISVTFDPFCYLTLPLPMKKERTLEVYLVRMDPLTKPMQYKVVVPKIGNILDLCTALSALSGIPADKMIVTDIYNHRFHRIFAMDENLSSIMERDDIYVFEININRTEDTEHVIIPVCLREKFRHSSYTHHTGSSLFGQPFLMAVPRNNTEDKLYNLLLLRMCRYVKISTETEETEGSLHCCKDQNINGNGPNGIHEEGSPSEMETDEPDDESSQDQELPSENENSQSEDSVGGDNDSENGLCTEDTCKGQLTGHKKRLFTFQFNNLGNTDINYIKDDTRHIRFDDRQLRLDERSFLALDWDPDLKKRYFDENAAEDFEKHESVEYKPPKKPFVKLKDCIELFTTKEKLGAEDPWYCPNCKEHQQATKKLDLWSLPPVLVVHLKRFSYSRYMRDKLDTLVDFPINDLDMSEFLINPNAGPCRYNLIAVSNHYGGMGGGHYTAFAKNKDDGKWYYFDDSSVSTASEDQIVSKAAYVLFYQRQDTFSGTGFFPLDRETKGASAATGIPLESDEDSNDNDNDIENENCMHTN
# Method in brief: as §1
# USP10, sequence (Q14694 whole entry): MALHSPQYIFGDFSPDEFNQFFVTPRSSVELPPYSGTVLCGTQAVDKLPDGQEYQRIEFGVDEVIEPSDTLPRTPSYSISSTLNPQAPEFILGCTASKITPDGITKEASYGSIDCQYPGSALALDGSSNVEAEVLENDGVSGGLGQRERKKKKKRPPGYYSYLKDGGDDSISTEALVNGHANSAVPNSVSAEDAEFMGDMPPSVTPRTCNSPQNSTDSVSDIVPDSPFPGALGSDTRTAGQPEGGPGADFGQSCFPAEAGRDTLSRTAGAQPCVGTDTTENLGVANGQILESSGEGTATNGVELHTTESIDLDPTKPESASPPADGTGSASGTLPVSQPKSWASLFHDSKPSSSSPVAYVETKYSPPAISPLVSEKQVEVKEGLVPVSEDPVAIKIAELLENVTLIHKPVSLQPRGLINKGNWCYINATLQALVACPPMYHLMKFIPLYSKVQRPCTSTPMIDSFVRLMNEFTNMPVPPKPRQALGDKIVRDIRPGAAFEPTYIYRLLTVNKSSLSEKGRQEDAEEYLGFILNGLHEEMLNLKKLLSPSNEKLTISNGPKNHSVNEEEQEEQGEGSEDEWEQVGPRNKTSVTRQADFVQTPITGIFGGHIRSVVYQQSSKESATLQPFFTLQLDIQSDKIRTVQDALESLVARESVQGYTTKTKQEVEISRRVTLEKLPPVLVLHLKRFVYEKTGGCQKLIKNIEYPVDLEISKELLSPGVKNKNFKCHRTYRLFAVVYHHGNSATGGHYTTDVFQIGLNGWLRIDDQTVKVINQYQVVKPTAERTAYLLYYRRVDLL
# UCHL1, sequence (P09936 whole entry, looked up): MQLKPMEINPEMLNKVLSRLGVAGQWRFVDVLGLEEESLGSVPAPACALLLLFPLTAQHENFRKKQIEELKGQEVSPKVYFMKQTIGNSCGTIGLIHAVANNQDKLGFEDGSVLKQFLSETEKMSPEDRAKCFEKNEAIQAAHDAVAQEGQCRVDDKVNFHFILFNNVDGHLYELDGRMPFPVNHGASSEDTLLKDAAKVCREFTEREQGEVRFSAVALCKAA
compound,measurement,setting,value
O=C(CCl)Nc1cc(Cl)ccc1-n1cncn1,log2 ratio of Biotin-Ahx-Ub-VS probe labelling,OTUD6B,-1.04 (active)
same,log2 ratio of Biotin-Ahx-Ub-VS probe labelling,OTUD7B,-2.08 (active)
same,log2 ratio of Biotin-Ahx-Ub-VS probe labelling,PRPF8,-0.132
same,log2 ratio of Biotin-Ahx-Ub-VS probe labelling,PSMD7,-0.143
same,log2 ratio of Biotin-Ahx-Ub-VS probe labelling,UCHL1,-1.89 (active)
same,log2 ratio of Biotin-Ahx-Ub-VS probe labelling,UCHL3,-0.609
same,log2 ratio of Biotin-Ahx-Ub-VS probe labelling,UCHL5,-1.18 (active)
same,log2 ratio of Biotin-Ahx-Ub-VS probe labelling,USP10,-0.141
same,log2 ratio of Biotin-Ahx-Ub-VS probe labelling,USP15,-1.26 (active)
